# Results filed as inconclusive are left out. A number with no mark means an inactive call. Activity calls are given as the source filed them. Calls come from the whole dose curve; as a rule, active = well fitted cell-killing curve with a large enough effect; inconclusive = small, poorly fitted or top-dose-only effect, or effect the other way; inactive = no such curve, though single readings can be large or run the other way.
# Assay: Quantitative High-Throughput drug screen in 47 multiple myeloma cell lines against the NCATS MIPE library collection: LP1_DSMZ cell viability assay (AID 1918982); note: nearly all actives have a fitted effect of over 35% in size
# Conditions: LP1 myeloma viability, CellTiter-Glo ATP luminescence, 48 h; series mostly up to 45.8 µM; viability (% of control): at the top concentration
# In short: (§1)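 ATP-based luminescence (CellTiter-Glo, 5 min RT incubation) quantified surviving cells following two days' treatment with MIPE 4.0 agents at 37 °C, 5% CO2.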
# Potency is the fitted concentration of half-maximal effect.
SMILES,viability (% of control),Potency
CCCN[C@H]1CCc2nc(N)sc2C1,95.6%,
CCN(CC)CCn1c(=O)c(Cc2ccc(OC)cc2)nc2ccccc21,89.5%,
CNS(=O)(=O)Cc1ccc2[nH]cc(CCN(C)C)c2c1,96.3%,
CCCOc1ccc(C(=O)OCCN(CC)CC)cc1N,67%,
CC(C)NCC(O)c1ccc(NS(C)(=O)=O)cc1 (configuration not stated),110%,
CCCCCCNC(=O)n1cc(F)c(=O)[nH]c1=O,,11.8 µM (active)
Nc1ccc(S(=O)(=O)Nc2ccccn2)cc1,118%,
OC(Cn1cncn1)(Cn1cncn1)c1ccc(F)cc1F,91.3%,
CCOC(=O)c1ccc(OC(=O)CCCCCN=C(N)N)cc1,94.1%,
COC(=O)Nc1nc2ccc(C(=O)c3ccccc3)cc2[nH]1,,1.87 µM (active)
NC(=O)c1cccc(N)c1,110%,
CC(=O)[C@H]1CC[C@H]2[C@@H]3CC=C4C[C@@H](O)CC[C@]4(C)[C@H]3CC[C@]12C,103%,
CN(C)CCc1c[nH]c2ccc(CS(=O)(=O)N3CCCC3)cc12,75%,
CC(C(=O)O)c1ccc2c(c1)CC(=O)c1ccccc1S2 (configuration not stated),104%,
CC[C@H](NC(C)C)[C@H](O)c1ccc(O)c2[nH]c(=O)ccc12,100%,
C[C@@H]1CN(c2c(F)c(N)c3c(=O)c(C(=O)O)cn(C4CC4)c3c2F)C[C@H](C)N1,107% [at 23.2 µM],
CC(C)C1CCC(C(=O)N[C@H](Cc2ccccc2)C(=O)O)CC1 (some centres not stated),92.2%,
O=NN(CCCl)C(=O)NC1CCCCC1,144%,
CO[C@@H]1[C@@H](OC(N)=O)[C@@H](O)[C@H](Oc2ccc3c(O)c(NC(=O)c4ccc(O)c(CC=C(C)C)c4)c(=O)oc3c2C)OC1(C)C,83.6%,
O=P(O)(O)C(O)(Cc1cccnc1)P(=O)(O)O,123%,
CC1=CC(=O)c2ccccc2C1=O,,23.5 µM (active)
Cc1nnc(C(=O)NC(C)(C)c2nc(C(=O)NCc3ccc(F)cc3)c(O)c(=O)n2C)o1,111%,
Nc1nc(N)nc(-c2cc(Cl)ccc2Cl)n1,102%,
CC1=C(C(=O)O)N2C(=O)[C@@H](NC(=O)C(N)c3ccccc3)[C@H]2SC1 (some centres not stated),119%,
N[C@@H](Cc1ccc(O)c(O)c1)C(=O)O,86.1%,
N[C@@H](C(=O)N[C@@H]1C(=O)N2C(C(=O)O)=C(Cl)CS[C@H]12)c1ccccc1,104%,
COc1ncnc(NS(=O)(=O)c2ccc(N)cc2)c1OC,98.6%,
CC(C)Cn1cnc2c(N)nc3ccccc3c21,108%,

# Assay: Quantitative High-Throughput drug screen in 47 multiple myeloma cell lines against the NCATS MIPE library collection: KMS28PE_JCRB cell viability assay (AID 1918983); note: nearly all actives have a fitted effect of over 35% in size
# Conditions: KMS28PE multiple myeloma viability, CellTiter-Glo ATP, 48 h; series mostly up to 45.8 µM; viability, % of DMSO control: at the top concentration
# In short: as §1
SMILES,"viability, % of DMSO control",Potency
CCCN[C@H]1CCc2nc(N)sc2C1,120%,
CCN(CC)CCn1c(=O)c(Cc2ccc(OC)cc2)nc2ccccc21,114%,
CCCOc1ccc(C(=O)OCCN(CC)CC)cc1N,115%,
O=C(NCC1CN(c2ccc(N3CCOCC3=O)cc2)C(=O)O1)c1ccc(Cl)s1 (configuration not stated),109%,
CCCCCCNC(=O)n1cc(F)c(=O)[nH]c1=O,111%,
Nc1ccc(S(=O)(=O)Nc2ccccn2)cc1,143%,
O=C(O)C1CCCN(CCC=C(c2ccccc2)c2ccccc2)C1 (configuration not stated),102%,
OC(Cn1cncn1)(Cn1cncn1)c1ccc(F)cc1F,131%,
CN(Cc1cc(Br)cc(Br)c1N)C1CCCCC1,104%,
COC(=O)Nc1nc2ccc(C(=O)c3ccccc3)cc2[nH]1,,1.87 µM (active)
CC(=O)[C@H]1CC[C@H]2[C@@H]3CC=C4C[C@@H](O)CC[C@]4(C)[C@H]3CC[C@]12C,113%,
CC(C(=O)O)c1ccc2c(c1)CC(=O)c1ccccc1S2 (configuration not stated),123%,
C[C@@H]1CN(c2c(F)c(N)c3c(=O)c(C(=O)O)cn(C4CC4)c3c2F)C[C@H](C)N1,172% [at 23.2 µM],
CC1=NN(c2ccccc2)C(=O)C1,137%,
O=P(O)(O)C(O)(Cc1cccnc1)P(=O)(O)O,126%,
Cc1nnc(C(=O)NC(C)(C)c2nc(C(=O)NCc3ccc(F)cc3)c(O)c(=O)n2C)o1,124%,
Nc1nc(N)nc(-c2cc(Cl)ccc2Cl)n1,119%,
N[C@@H](C(=O)N[C@@H]1C(=O)N2C(C(=O)O)=C(Cl)CS[C@H]12)c1ccccc1,130%,
COc1ncnc(NS(=O)(=O)c2ccc(N)cc2)c1OC,125%,
CC(C)Cn1cnc2c(N)nc3ccccc3c21,,23.5 µM (active)

# Assay: Quantitative High-Throughput drug screen in 47 multiple myeloma cell lines against the NCATS MIPE library collection: L363_DSMZ cell viability assay (AID 1918984); note: nearly all actives have a fitted effect of over 40% in size
# Conditions: L363 myeloma viability, CellTiter-Glo ATP luminescence, 48 h; series mostly up to 45.8 µM; viability (% of control): at the top concentration
# In short: as §1
SMILES,viability (% of control),Potency
CCCN[C@H]1CCc2nc(N)sc2C1,103%,
CCN(CC)CCn1c(=O)c(Cc2ccc(OC)cc2)nc2ccccc21,83.3%,
Nc1ccc(S(=O)(=O)Nc2ccccn2)cc1,125%,
CCOC(=O)c1ccc(OC(=O)CCCCCN=C(N)N)cc1,97.6%,
CN(Cc1cc(Br)cc(Br)c1N)C1CCCCC1,124%,
CC[C@H](NC(C)C)[C@H](O)c1ccc(O)c2[nH]c(=O)ccc12,107%,
C[C@@H]1CN(c2c(F)c(N)c3c(=O)c(C(=O)O)cn(C4CC4)c3c2F)C[C@H](C)N1,110% [at 23.2 µM],
O=NN(CCCl)C(=O)NC1CCCCC1,92%,
O=P(O)(O)C(O)(Cc1cccnc1)P(=O)(O)O,118%,
Cc1nnc(C(=O)NC(C)(C)c2nc(C(=O)NCc3ccc(F)cc3)c(O)c(=O)n2C)o1,121%,
Nc1nc(N)nc(-c2cc(Cl)ccc2Cl)n1,110%,
CCOC(=O)c1ccc(C#Cc2ccc3c(c2)C(C)(C)CCS3)nc1,93.5%,
CN1CCCC(n2nc(Cc3ccc(Cl)cc3)c3ccccc3c2=O)CC1 (configuration not stated),,9.35 µM (active)
CC(C)Cn1cnc2c(N)nc3ccccc3c21,,4.18 µM (active)

# — PubChem BioAssay (NCATS)
